PubChem BioAssay (Tox21)
Where “and” joins values, the source holds several entries; their conditions need not be identical. Equal entries are not always repeated. Records with an inconclusive call do not appear. Where a call stands in place of a potency, no number is given. Calls of active or inactive are those of the source. The call rests on the fitted dose curve; in most records, active means well fitted cell-killing curve with a large enough effect in the repeat runs; inconclusive means weak or mixed curves, or effect the other way; inactive means no such curve, though single readings can be large or run the other way.

Experiment: qHTS assay for identifying genotoxic compounds that show differential cytotoxicity against isogenic chicken DT40 cell lines with known DNA damage response pathways - wild type cell line (AID 743012); further: nearly all actives have a fitted effect of over 60% in size
Details: DT40 wild type chicken cells viability, CellTiter-Glo, 40 h; series mostly up to 68.4 µM
Excerpt: U.S. Tox21 Program National Center for Advancing Translational Sciences [NCATS] NIH Chemical Genomics Center [NCGC] U.S. Environmental Protection Agency [EPA] National Institutes of Environmental Health Sciences [NIEHS] National Toxicology Program [NTP] U.S. Food and Drug Administration [FDA] Tox21 Assay Overview: DNA repair pathways play a critical role in cellular homeostasis by repairing DNA damage induced by endogenous processes and xenobiotics. Isogenic chicken DT40 cell lines deficient in different DNA repair pathways can be used to identify genotoxic compounds and aid in characterizing the nature of the DNA damage induced. Two DNA repair-deficient cell lines with disrupted genes, Rad54/Ku70 or Rev3, were used to screen the Tox21 10K compound library. Possible genotoxicity was based on the presence of a significant increase in cytotoxicity in one or more of the DNA repair-deficient cell lines compared to that observed in the parental DNA repair-proficient cell line. CellTiter Glo viability assay (Promega, Madison, WI) was used to measure cell viability in these cells after compound treatment. This assay includes the data from the wild type cell line.
Tox21 Assay Protocol Summary: 300 DT40 wild type cells in 5 uL/well were dispensed into white, solid-bottom 1536-well plates using a Multidrop Combi (ThermoFisher Scientific, Waltham, MA) dispenser. After the assay plates were incubated at 37 C/5% CO2 for approximately 0.5 hour, 23 nL of compounds dissolved in DMSO, positive controls or DMSO only was transferred into the assay plate by a pintool work station (Kalypsys, San Diego, CA). The assay plates were incubated at 37 C/5% CO2 for 40 hours. After 5 uL per well of CellTiter-Glo reagent was added into each well of the assay plates, the plates were incubated for 30 min at room temperature and the luminescence intensity of the plates was measured using a ViewLux (PerkinElmer, Shelton, CT) plate reader.
Potency means the concentration at half of the fitted maximal effect.

| SMILES | Potency |
| --- | --- |
| ClC(Cl)Br | inactive |
| O=C(O)c1cccc(Cl)c1 | inactive |
| ClCC(Cl)(Cl)Cl | inactive |
| CCN(CC)C(=O)[C@@H]1C=C2c3cccc4[nH]cc(c34)C[C@H]2N(C)C1 | 8.98 µM (active) and 10.6 µM (active) |
| O=C(N[C@H]1CN2CCC1CC2)c1cc2ccoc2cn1 | inactive |
| O=[N+]([O-])c1ccc(CBr)cc1 | inactive |
| O=C(CCN1CC1)OCC(CO)(COC(=O)CCN1CC1)COC(=O)CCN1CC1 | inactive |
| CC(C)(C)OC(=O)c1ncn2c1[C@@H]1CCCN1C(=O)c1c(Br)cccc1-2 | 26.6 µM (active) |
| CC1=C(C(=O)Nc2ccccc2)S(=O)(=O)CCO1 | 15.3 µM (active) |
| [As]#[In] | inactive |
| CCSC(=O)N(CC)C1CCCCC1 | inactive |
| O=C(NCO)NCO | inactive |
| OC(c1ccccc1)(c1ccccc1)C1CCNCC1 | 11.4 µM (active) |
| CCN(Cc1ccc(Cl)nc1)/C(=C/[N+](=O)[O-])NC | inactive |
| CCCSC(=O)N(CCC)CCC | inactive |
| CC(C1CC1)C(O)(Cn1cncn1)c1ccc(Cl)cc1 (stereo not given) | 48.3 µM (active) |
| CNC(=O)Oc1cccc(C(C)C)c1 | inactive |
| CCOC(=O)N(C)C(=O)CSP(=S)(OCC)OCC | 30.6 µM (active) |
| OCCSCSCCO | inactive |
| c1cc[c]([Hg][c]2ccccc2)cc1 | 0.273 µM (active) |

| SMILES | Potency |
| --- | --- |
| CNCC(=O)c1ccc(O)c(O)c1 | inactive |
| CN(C)CCc1ccc(O)cc1 | inactive |
| O=[N+]([O-])c1cc(Cl)c(Cl)c(Cl)c1 | inactive |
| CC(CC(C#N)(c1ccccc1)c1ccccc1)N(C)C (stereo not given) | 30.5 µM (active) |
| CCC1(c2ccccc2)C(=O)N=C(O)NC1=O (stereo not given) | inactive |
| CCCCOC(=O)c1ccccc1N | inactive |
| CCC1(c2ccccc2)C(=O)NC(=O)NC1=O | inactive |
| N#CCBr | inactive |
| N#Cc1ccncc1 | inactive |
| O=c1oc2ccccc2c(O)c1C1CCCc2ccccc21 (stereo not given) | inactive |
| COc1cc(OC)nc(Oc2cccc(Oc3nc(OC)cc(OC)n3)c2C(=O)O)n1 | inactive |
| CC1(C)COP(Oc2ccccc2)OC1 | inactive |
| Cc1ncc(CNC(=O)N(CCCl)N=O)c(N)n1 | inactive |
| COP(N)(=S)Oc1ccccc1C(=O)OC(C)C (stereo not given) | inactive |
| Nc1ccccc1Cl | inactive |
| Cc1nnc2n1-c1sc(CCC(=O)N3CCOCC3)cc1C(c1ccccc1Cl)=NC2 | inactive |
| CCCCN(CCCCO)N=O | inactive |
| O=C1CN=C(c2ccccc2)c2cc([N+](=O)[O-])ccc2N1 | inactive |
| CC(C)(C)C(=O)C(Oc1ccc(Cl)cc1)n1cncn1 (stereo not given) | 61.1 µM (active) |
| CCOC(=O)NC(=S)Nc1ccccc1NC(=S)NC(=O)OCC | 61.1 µM (active) |
